# In the supplement of paper PMC6555819:
# Tested on: FXR:RXRa (NR concentration 270 nM, RXRa partner concentration 90 nM)
# Test: PBM binding z-score (relative to random genomic background probes); higher = stronger binding; sequences stand for … in GC…GCGATTGACAGCGTAGAATGAAGG
# Summary of the method: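 On custom Agilent 4×180K arrays, double-stranded probes with 34-nt variable regions carried direct-repeat seeds, single-nucleotide variants, half-site ablations or random human genomic background. Ligand-free nuclear receptor dimers were applied for 1 h, and binding was read with antibodies against each partner (one per run). Binding z-scores come from regression-normalized fluorescence, with the random background probes as reference.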
row,Sequence,PBM binding z-score
1,TCATCTAGGTAATACAGGTGAAAGTCGGCATCTA,0.88
2,CGTCCAAGGTCAGAAGGTCAGTGAAAGCGACGTG,5.88
3,CATACAGGGTCAGCTAAGCCAGAGTAGGGACGGC,4.23
4,TATACAGGGTCAGAGGCCAGAGTACGAATGTCGA,4.14
5,GGATCGAGGGCATTCGAGTTGATAGCATGGCGAT,0.788
6,ACTAGTTGGTCAGCTGTGGTCACACACAATTCGG,0.168
7,TCGAGTAGGTTAGGGGCACTCAGAATGGCGTCGA,0.134
8,CCTAGAAGGCCAATCTGGGTCACTCAAGGCTTGA,1.99
9,ACTTACGAGTCAACGAGGTTATAGCACGCGTATA,0.899
10,TAGCCTAGGTCATGGGCTAGTATACCACGCGAAC,4.37
11,TCTGCTAGGTCAACGATGGTCATCTAATCTGCTA,3.5
12,TCTATTAGCTGATTAGGGCAACCGAAACAGCGGA,0.113
13,CTCGAAAGGTGGGTTGAGGTGAGTATACGGATAA,0.825
14,CGTCCAAGGTCATAGGAAGTCAGTGAAGACAGAT,6.83
15,ATCTATAGGTAACAAGTTCAGTGAAAGAGAGGAC,0.766
16,TCGTGTAGATCAAGCAGGTTAAGAAAGCCTGAGT,0.141
17,CCTGGGAGGACAACAGGAGGTCAGAGCTGCCAGA,1.53
18,AGAATGAGGGTATACGTAGATCAGGGAAGAAAGT,0.101
19,AATACAGGGTCACTAGGCTAGAGTAGGTACGAAT,6.21
20,TCGAGTAGGTTACTAATGGGGCATTCAGCTTTCT,-0.458
21,GTACCAACGTGAATAGGTCGTTGATGAGTAGGCG,-0.282
22,CCTACTGGGCCATCAGGTTATTGATATCAACGTT,0.0751
